The results in this text go back to ChEMBL document CHEMBL1961873, “Compounds: GSK PKIS; Assays: Nanosyn kinase panel” (2012).

Several values for one entry are separate records, joined by “and”; a condition that tells them apart may be missing. Equal values may be shown once.
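Note: mean inhibition of the CDK2–cyclin A kinase complex.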

For the assay, the target named is Cyclin-dependent kinase 2 (Homo sapiens) (UniProt P24941). To be noted: at 1 µM.
For the compound `Cc1cc(O)cc(C)c1/C=C/c1cncc(C(N)=O)c1`, the inhibition was found to be 1.98%. As for `CC1=C(C(=O)Nc2ccc3[nH]ncc3c2)C(c2ccc(F)cc2)N=C(c2ccc(C(F)(F)F)nc2)N1` (stereo unspecified), the figure is 3.53%; as for `COc1c(C(N)=O)cc(-c2ccc(Cl)cc2)cc1-c1ccc(S(N)(=O)=O)cc1`, 3.62%; as for `Cc1cc(O)cc(C)c1/C=C/c1cncc(C(=O)OC(C)(C)C)c1`, 0.25%. With `COc1ccc(Nc2ncc(-c3ccccc3)o2)cc1OC` the figure was 31.6%; with `Fc1ccc(Nc2nccc(-c3c(-c4ccc(C(F)(F)F)cc4)nn4ncccc34)n2)cc1F`, -0.44%; with `O=C(O[C@H]1CN[C@H](C#Cc2cc3ncnc(Nc4ccc(OCc5cccc(F)c5)c(Cl)c4)c3s2)C1)N1CCOCC1`, -1.38%.

`COc1ccc2ncn(-c3cc(O[C@H](C)c4ccccc4C(F)(F)F)c(C(N)=O)s3)c2c1`: the inhibition worked out at 0.96%.

On to `CNC(=O)c1ncccc1Nc1nc(Nc2cc3c(cc2OC)CCCN3C(=O)CN(C)C)nc2[nH]ccc12`, for which the inhibition was 9.91%.

Consider `COc1ccccc1-c1cc(/C=C2\C(=O)Nc3ncc(Br)cc32)cc(Br)c1O`, for which the inhibition was -1.47%.

On to `c1cnn2ncc(-c3ccnc(NCCCN4CCOCC4)n3)c2c1`, for which the inhibition is 5.75%. With `CCCNc1cccc(-n2ncc3c(N/N=C/c4ccncc4)ncnc32)c1` the figure was 42.1%; with `OCCCNc1nccc(-c2c(-c3ccc(F)cc3)nn3cc(C(F)(F)F)ccc23)n1`, -3.65%.

Regarding `CS(=O)(=O)Nc1ccc(-c2ccc3c(NC(=O)C4CC4)n[nH]c3c2)cc1`, the inhibition was 6.28%.

`CN1CCC(C(=O)Nc2n[nH]c3nc(-c4ccc(O)cc4)c(Br)cc23)CC1`: the inhibition is 63.1% and 63.2%. With `CS(=O)(=O)Nc1ccc(-c2cc(-c3ccccc3)cc(C(N)=O)c2N)cc1` the figure was 1.06%; with `COc1cccc(Nc2nccc(-c3cnn4ncccc34)n2)c1`, 105%; with `CS(=O)(=O)CCNCc1ccc(-c2ccc3ncnc(Nc4ccc(OCc5ccccc5)cc4)c3c2)o1`, 2.53%.

Consider `CC(C)c1ccc(-c2cc(-c3c[nH]nc3-c3ccccn3)ccn2)cc1`, for which the inhibition was -0.02%. As for `FC(F)(F)CNc1nccc(-c2cnn3ncccc23)n1`, the figure is 14.1%; as for `Cc1nnc(-c2cccc(-c3ccc(C(=O)NCC4CC4)cc3)c2)o1`, 13.5%. With `COc1ccc(-c2nn3ncccc3c2-c2ccnc(Nc3ccc(F)c(F)c3)n2)cc1` the figure was 3.93%; with `O=C(Nc1n[nH]c2nnc(-c3cccnc3)cc12)C1CC1`, 91.2%; with `NS(=O)(=O)c1ccc(N/N=C2\C(=O)Nc3cccc(CCc4ccncc4)c32)cc1`, 71.6%. As for `CNC(=O)c1cncc(/C=C/c2ccccc2C)c1`, the figure is 11%; as for `NS(=O)(=O)c1ccc(N/N=C2\C(=O)Nc3ccc(C(=O)NCc4ccncc4)cc32)cc1`, 110%; as for `CCS(=O)(=O)c1ccc(OC)c(Nc2ncc(-c3cccc(F)c3)o2)c1`, 4.31%. Regarding `COc1cccc(-n2ncc3c(N/N=C/c4ccc(C(=O)NCCN(C)C)cc4)ncnc32)c1`, the inhibition came out at 89.9%. With `COC(=O)Nc1nc2ccc(Oc3ccc(NC(=O)Nc4cc(C(F)(F)F)ccc4F)cc3)cc2s1` the figure was 3.03%; with `Cn1c(-c2nonc2N)nc2cnccc21`, 11.2%. As for `CCN1CCC(C(=O)Nc2n[nH]c3nnc(-c4cccc(F)c4F)cc23)CC1`, the figure is 20.4%.
